Assay outcomes as filed in PubChem BioAssay.
PTHR1 ag: activates the human parathyroid hormone receptor PTHR1 | Q03431 | HEK293 GP2 PTHR1 cells, GloSensor cAMP luminescence, 1 h | Potency, µM (doses to about 115 µM), inactives show at the highest dose activation, hits mostly activators | 410,000 tested, 0.075% active | AID 743266; also: potency is read from the fitted curve at half-maximal effect; nearly all actives have a fitted effect of over 55% in size
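HEK-293-derived GP2 cells expressing PTHR1 and a GloSensor cAMP reporter, 3,000/well, plated overnight, given luciferin plus IBMX (each 0.5 mM as added) for 1 h at 37 °C, then compound for 1 h at 37 °C. Luminescence was read after 15 min at room temperature.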
D3 ag: activates the human D3 dopamine receptor; P35462; D3R DiscoveRx beta-arrestin cells, luminescence, 90 min; max activation, %; 410,000 tested, 0.58% active; AID 652048; in the data active = max activation above about 30%; also: 0% is about no effect
Target sequence (P35462 whole entry, looked up): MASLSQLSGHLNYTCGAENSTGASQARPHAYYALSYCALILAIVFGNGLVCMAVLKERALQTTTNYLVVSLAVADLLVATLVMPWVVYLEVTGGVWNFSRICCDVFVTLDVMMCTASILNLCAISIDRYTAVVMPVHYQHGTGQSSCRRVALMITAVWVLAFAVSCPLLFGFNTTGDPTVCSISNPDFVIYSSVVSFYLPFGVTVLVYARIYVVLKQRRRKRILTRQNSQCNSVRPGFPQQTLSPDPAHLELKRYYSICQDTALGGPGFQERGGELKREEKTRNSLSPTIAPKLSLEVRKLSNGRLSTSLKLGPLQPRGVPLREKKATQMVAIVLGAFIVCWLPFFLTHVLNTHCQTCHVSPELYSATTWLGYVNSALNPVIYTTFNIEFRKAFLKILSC
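Agonist-mode cell screen: cells plated at 1500/well and incubated overnight at 37 °C, then exposed to library compounds for 90 min at 37 °C. Detection reagent was added for 30–60 min at room temperature, and luminescence was read.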
RGS4 inhibitor: human RGS4 inhibition. P49798. Transcreener GDP fluorescence polarization, RGS4-accelerated GTP hydrolysis. Potency, µM (highest dose often 114 µM), without a hit: at the highest dose activity change, negative = inhibition, most hits filed as inhibitors. 390,000 tested, 0.039% active. AID 504845; also: potency is read from the fitted curve at half-maximal effect; % is scaled to controls: 0 for no effect and ±100 for the full control effect; nearly all actives have a fitted effect of over 75% in size
Target sequence (P49798 whole entry, looked up): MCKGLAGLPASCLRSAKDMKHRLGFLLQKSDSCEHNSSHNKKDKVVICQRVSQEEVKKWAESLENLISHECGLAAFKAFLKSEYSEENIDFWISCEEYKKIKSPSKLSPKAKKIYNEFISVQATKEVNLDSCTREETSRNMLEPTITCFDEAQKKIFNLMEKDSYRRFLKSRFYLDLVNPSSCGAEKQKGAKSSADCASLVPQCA
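MLSMR compounds (23 nl, pin-transferred) preincubated 10 min at room temperature with a 500nM (2x) first reagent, then RGS4 at 900nM (2x) plus Transcreener GDP mix added; fluorescence polarization (620/688 nm) read before and after 90 min at 30 °C.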
DRD3 antagonist: D3 dopamine receptor (human) antagonism; D3R cells, DiscoveRx beta-arrestin luminescence, antagonist mode; hits give low values; max response, negative = inhibition, %; 360,000 tested, 2.5% active; AID 652054; in the data active = max response below about -50%; inconclusive = no clear call, values can overlap the other calls; also: % is scaled to controls: 0 for no effect and ±100 for the full control effect
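Cells expressing the human receptor were seeded at 1500 cells/well, incubated overnight at 37 degrees C in 5% CO2, then exposed to library compounds with dopamine controls for 90 minutes at 37 degrees C before luminescent detection.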
B2AR arrestin: agonists driving beta-arrestin recruitment to human beta2-adrenergic receptor | P07550 | beta-arrestin recruitment to beta2AR, cell-based reporter | Potency, µM (doses to about 46.1 µM), for the others: at the top dose activation, usual class: activators | 330,000 tested, 0.02% active | AID 492947;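 also: potency is read from the fitted curve at half-maximal effect; 0% = DMSO controls and full agonism = EC100 isoproterenol or metaproterenol; nearly all actives have a fitted effect of over 65% in size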
BRCA1 expr up: activators of BRCA1 expression; MCF7-BRCA1-FFLuc reporter, luminescence, 48 h; response scale: scaled: vehicle 0%, 10 µM genistein 100%; Potency, µM (top dose mostly 46.1 µM), without a hit: at the highest dose activation, actives largely listed as activators; 380,000 tested, 1.1% active; AID 624202; also: potency is read from the fitted curve at half-maximal effect; nearly all actives have a fitted effect of over 80% in size
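First, MCF7-BRCA1-FFLuc cells (2000/well) attach for 2 h; next, compounds are pin-added and incubated 48 h at 37 °C; finally, luciferase reagent is added and luminescence read after 15 min.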
Active calls of the source: *; i = inactive; ? = inconclusive; . = not tested or not shown; [ ] = another dose, or the depositor's remark. Shown are actives, neighbours in structure and some others; about 3.7% of the full set was active somewhere. Unless noted, calls follow the shape of the dose curve; as a rule, active = well fitted curve in the direction sought with a large enough effect; inconclusive = small, poorly fitted or top-dose-only effect, or another doubt; inactive = no such curve, though single readings can be large; an effect the other way counts as inactive or inconclusive.

SMILES	PTHR1 ag	D3 ag	RGS4 inhibitor	DRD3 antagonist	B2AR arrestin	BRCA1 expr up
O=C(NCC(c1ccco1)N1CCCC1)c1cccc(S(=O)(=O)N2CCc3ccccc32)c1 (configuration not stated)	-34.3%	-2.4	.	?	.	-40.8%
CN1CCN=C(c2ccccc2)c2cc(Cl)ccc21	.	-1.4	.	.	.	.
CN1CCc2cc(O)cc3c2[C@H]1Cc1ccc(O)c(O)c1-3	-4.7%	-32.5	?	-84.0*	.	-21.4%
OC[C@@H](O)[C@H]1O[C@@H]2O[C@@H](C(Cl)(Cl)Cl)O[C@@H]2[C@H]1O	.	-6.7	.	.	.	.
COC(=O)C1=C(C(=O)OC)C2OC1c1cc3ccccc3cc12	-28.0%	-15.8	?	-58.0*	.	-85.9%
CC1CCCC(C)N1/N=C/c1c[nH]c2ccc(Br)cc12 (configuration not stated)	-14.5%	-14.2	-12.9%	-76.0*	-0.8%	-45.6%
CN1CN(c2ccccc2)C2(CCN(CCCSc3ccccc3NC(=O)/C=C/c3ccccc3)CC2)C1=O	i	-10.1	-28.4%	-107.5*	.	-84.7%
CC(NCc1cccc(Cl)c1Cl)C(O)c1ccccc1 (configuration not stated)	?	-35.1	-19.9%	-28.7	2.6%	-20.7%
Cc1nc(-c2ccc(Cl)cc2)sc1C1(C)CC(c2ccccc2)=NO1 (configuration not stated)	-24.5%	-1.7	3.2%	1.7	.	11.2µM*
Cc1nn(Cc2ccccc2Cl)c(Cl)c1C(=O)OCC(=O)NC(=O)NC1CCCCC1	-3.3%	2.2	1.4%	?	-0.9%	16.7%
[O-]/[N+](=C/c1cccnc1)c1ccc(Br)cc1	-20.5%	0.4	?	0.0	-0.9%	11.2µM*
CCOC(=O)c1cc2cc(OC)ccc2n1C1CCN(Cc2ccccc2)CC1	-20.4%	-10.2	.	-88.9*	.	5.9%
COc1cc(CC2C(=O)N(C)C(=O)N(C)C2=O)ccc1OCc1ccccc1	i	1.7	-18.6%	5.1	0.4%	12.6µM*
Clc1ccccc1CN1CCN(c2ccccc2Cl)CC1	-31.4%	-30.3	6.6%	-83.1*	-0.2%	-3.2%
COc1cccc(C(=O)c2cn(CC(=O)Nc3cc(Cl)c(OC)cc3OC)c3nc(C)ccc3c2=O)c1	-49.7%	8.0	3.1%	.	.	.
Oc1ccc(Cl)cc1CN1CCN(Cc2ccccc2)CC1	-2.3%[57.5 µM]	-3.5	-0.5%[56.9 µM]	-65.5*	0.1%	-35.9%
C#CCN1CCN(c2ccc(F)cc2)CC1	-10.0%	-8.9	-1.8%	10.7	-0.3%	-4.3%
CN1CC(C(=O)c2ccc(F)cc2)C(c2ccc(F)cc2)C1 (configuration not stated)	i	-13.0	22.8%	-129.3*	-1.1%	2.7%
CC(C)Oc1cccnc1N(C)C1CCN(Cc2ccccc2)CC1	i	0.0	?	-95.4*	.	-5.0%
Cc1ccsc1C(=O)C1CCCN(Cc2cnn(C(C)C)c2)C1 (configuration not stated)	i	-10.8	34.7%	-72.9*	0.0%	-6.2%
COc1ccc(C(=O)Nc2ccc(-c3nc4ccccc4s3)c(Cl)c2)cc1Cl	-78.4%	1.5	9.8%	.	.	10.6%
Cc1ccsc1C(=O)C1CCCN(Cc2ccccc2O)C1 (configuration not stated)	i	-14.8	-9.7%	-52.8*	-0.2%	0.0%
CC(NCc1ccc(Cl)cc1)C(O)c1ccccc1 (configuration not stated)	i	-20.8	33.2%	-104.9*	-0.5%	0.0%
CCc1ccc(CN2CCCC(C(=O)c3sccc3C)C2)o1 (configuration not stated)	-42.9%	-21.5	-12.7%	-52.3*	0.0%	-11.4%
Cc1nn(CC(C)C)c(Cl)c1C(=O)NC1CCC(C)CC1 (configuration not stated)	-16.3%	12.7	17.3%	0.2	0.1%	3.16µM*
SMILES	PTHR1 ag	D3 ag	RGS4 inhibitor	DRD3 antagonist	B2AR arrestin	BRCA1 expr up
CCN1CCN(Cc2cc3c(cc2[N+](=O)[O-])OCO3)CC1	i	-6.5	4.8%	?	0.2%	15.5%
CN1CCc2cccc(Cl)c2CC1	-13.0%	-71.1	19.9%[56.9 µM]	-78.3*	-0.2%	-12.5%
CC(C)C[C@H]1C(=O)N2CCC[C@H]2[C@]2(O)O[C@](NC(=O)C3C=C4c5cccc6[nH]c(Br)c(c56)C[C@H]4N(C)C3)(C(C)C)C(=O)N12 (some centres not stated)	-22.7%	20.9	-5.2%	-55.1*	.	-30.6%
[H+].[H+].[Hg+2].[O-]B([O-])[O-].[c-]1ccccc1	.	-9.0	.	.	.	.
O=C(C1CCCN(S(=O)(=O)c2cccc3nsnc23)C1)N1CCN(c2cccc(Cl)c2)CC1 (configuration not stated)	-50.3%	32.2*	1.7%	.	.	-4.1%
CN1C(=O)C(Cc2ccc(OCc3ccccc3)cc2)C(=O)N(C)C1=O	-3.4%	-1.8	-41.3%	-12.7	-1.0%	76.7%
O=c1[nH]c2ccccc2n1C1CCN(C(c2ccccc2OC(F)(F)F)c2nnnn2-c2ccc3c(c2)OCCO3)CC1 (configuration not stated)	-18.3%	34.8*	.	13.3	.	-69.4%
CN(C)c1ccc(CN2CCc3nc(N4CCN(c5ccccn5)CC4)ncc3C2)cc1	-94.3%	-21.1	16.3%	.	.	.
Cc1ccc([C@H]2C[C@H](n3cc(C4CC4)nn3)[C@@H](O)CN2Cc2cccs2)cc1	-71.8%	-3.2	.	2.4	.	22.1%
CCOc1cccc(=NC2CCCCC2)c2c(C)n(C)c(C)c12	-31.9%	1.7	0.0%	3.3	-0.4%	-73.3%
COc1cccc(C(=O)CCN[C@@H](C)[C@H](O)c2ccccc2)c1	.	-12.5	.	.	.	.
COC(=O)c1ccc(N2C(=O)CC(N3CCC(O)(c4ccc(Br)cc4)CC3)C2=O)cc1 (configuration not stated)	-30.3%	4.5	6.9%	9.2	0.3%	-0.3%
CCCN1CCc2cccc3c2C1Cc1ccc(O)c(O)c1-3 (configuration not stated)	.	.	i	.	.	.
CCN1C[C@]2(COC)[C@H](O)C[C@H](OC)[C@@]34[C@@H]5C[C@@]6(O)[C@H](OC(=O)c7ccccc7)[C@@H]5[C@@](OC(C)=O)([C@@H]([C@H](OC)[C@H]23)[C@@H]14)[C@@H](O)[C@@H]6OC	.	-16.4	.	.	.	.
Cc1ccc(O)c(CN2CCN(c3ccccc3)CC2)c1	i	-5.6	6.1%	-80.0*	-0.7%	-19.7%
CC(C)C[C@H](NC(=O)[C@H](Cc1ccccc1)NC(=O)CNC(=O)[C@@H](NC(=O)[C@@H](N)Cc1ccc(O)cc1)[C@H](C)O)C(=O)N[C@H](C(=O)O)[C@H](C)O	.	.	i	.	.	.
Oc1cc2c(cc1CN1CCN(c3ccccc3)CC1)CCC2	i	-1.8	24.2%	-7.3	0.1%	-44.6%
